Source: PubChem BioAssay (NCI)
Compounds without any hit were thinned out: in the full panel of roughly 83,000, 20% have a hit.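 48-hour exposure, single concentration, 96-well plates; percent growth endpoint where 0 means no net growth. Active: below 10.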 Active and inactive are the calls of the source.

Experiments:
Assay in all cases: NCI-60 one-dose screen, 48 h (100 = growth as untreated, 0 = no growth, -100 = all killed)
Settings in all cases: 10 µM unless noted
HCT-15 colon = test system: HCT-15 colon
HT29 colon = test system: HT29 colon
SNB-19 CNS = test system: SNB-19 CNS
U251 CNS = test system: U251 CNS
PC-3 prostate = test system: PC-3 prostate
SK-MEL-5 melanoma = test system: SK-MEL-5 melanoma
UACC-62 melanoma = test system: UACC-62 melanoma
LOX IMVI melanoma = test system: LOX IMVI melanoma
SK-MEL-28 melanoma = test system: SK-MEL-28 melanoma
SK-MEL-2 melanoma = test system: SK-MEL-2 melanoma
EKVX NSCLC = test system: EKVX NSCLC
SN12C renal = test system: SN12C renal
UO-31 renal = test system: UO-31 renal
TK-10 renal = test system: TK-10 renal
ACHN renal = test system: ACHN renal
CAKI-1 renal = test system: CAKI-1 renal
A498 renal = test system: A498 renal
CCRF-CEM leukemia = test system: CCRF-CEM leukemia
MOLT-4 leukemia = test system: MOLT-4 leukemia

Measured: growth

COc1cccc(-c2nc3sccn3c2-c2ccnc(NCCCNS(=O)(=O)c3ccc(F)cc3)c2)c1
inactive: HCT-15 colon 19.4% | HT29 colon 44.4% | SNB-19 CNS 62.3% | U251 CNS 55.5% | LOX IMVI melanoma 23.1% | SK-MEL-28 melanoma 52.1% | SK-MEL-2 melanoma 21.2% | EKVX NSCLC 36.5% | SN12C renal 29.9% | TK-10 renal 80.4% | ACHN renal 22.6% | CAKI-1 renal 23.9% | A498 renal 48.7% | CCRF-CEM leukemia 10.6% | MOLT-4 leukemia 10.9%
active: PC-3 prostate 9.93% | SK-MEL-5 melanoma -39.3% | UACC-62 melanoma -38.3% | UO-31 renal 6.81%

COc1ccc(-c2nc(SCCC(C)C)nc(Nc3ccc(F)c(Cl)c3)c2C#N)cc1
inactive: HCT-15 colon 84.9% | HT29 colon 75.9% | SNB-19 CNS 77.9% | U251 CNS 33.7% | PC-3 prostate 80% | SK-MEL-5 melanoma 94.1% | UACC-62 melanoma 97.5% | LOX IMVI melanoma 76.4% | SK-MEL-28 melanoma 105% | SK-MEL-2 melanoma 120% | EKVX NSCLC 55.7% | SN12C renal 56.7% | UO-31 renal 56.6% | TK-10 renal 62.6% | ACHN renal 47.8% | CAKI-1 renal 75.5% | A498 renal 76.8% | CCRF-CEM leukemia 71% | MOLT-4 leukemia 86.1%

CN(C[C@H]1Cc2c(cccc2N2CCN(Cc3ccccn3)CC2)CN1)[C@H]1CCCc2cccnc21
inactive: HCT-15 colon 37.3% | HT29 colon 36.9% | SNB-19 CNS 57.6% | U251 CNS 32.5% | PC-3 prostate 45.7% | SK-MEL-5 melanoma 55.8% | UACC-62 melanoma 85.1% | LOX IMVI melanoma 44.9% | SK-MEL-28 melanoma 88.5% | SK-MEL-2 melanoma 73.2% | EKVX NSCLC 54.8% | SN12C renal 53.5% | UO-31 renal 20.1% | TK-10 renal 58.7% | ACHN renal 43.2% | CAKI-1 renal 42.8% | A498 renal 65.9% | CCRF-CEM leukemia 41.2% | MOLT-4 leukemia 41%

COc1ccc(-n2c(=S)sc3c(Cl)nc(C)nc32)c(OC)c1
active: HT29 colon -7.41% | U251 CNS -39.6% | LOX IMVI melanoma -81.9% | SK-MEL-28 melanoma -3.3% | UO-31 renal -36.2% | CAKI-1 renal -41.8% | CCRF-CEM leukemia -1.34% | MOLT-4 leukemia -1.97%
inactive: HCT-15 colon 21% | SNB-19 CNS 12.5% | PC-3 prostate 56.5% | SK-MEL-5 melanoma 80.1% | UACC-62 melanoma 51.6% | SK-MEL-2 melanoma 23.2% | EKVX NSCLC 49.3% | SN12C renal 27% | TK-10 renal 45.7% | ACHN renal 56.8% | A498 renal 110%

COc1ccc(-c2cc(-c3ccccc3)nc(SCCCC(=O)NO)n2)cc1OC
inactive: HCT-15 colon 16.5% | HT29 colon 15.1% | SNB-19 CNS 20% | PC-3 prostate 13% | SK-MEL-28 melanoma 21.5% | SN12C renal 13.8%
active: U251 CNS 1.87% | SK-MEL-5 melanoma -69.8% | UACC-62 melanoma -22.3% | LOX IMVI melanoma -61.6% | SK-MEL-2 melanoma -1.51% | EKVX NSCLC 8.24% | UO-31 renal -39.6% | TK-10 renal 4.89% | ACHN renal -0.775% | CAKI-1 renal -37.9% | A498 renal -24.9% | CCRF-CEM leukemia 6.42% | MOLT-4 leukemia 2.96%

COc1ccc(C2C(C#N)=C(N)Oc3c2ccc2ccccc32)cc1 (centres undefined)
active: A498 renal 0%
inactive: HCT-15 colon 28.3% | HT29 colon 34.1% | SNB-19 CNS 46.7% | U251 CNS 35.4% | PC-3 prostate 39.9% | SK-MEL-5 melanoma 31.2% | UACC-62 melanoma 23.6% | LOX IMVI melanoma 27.1% | SK-MEL-28 melanoma 52.2% | SK-MEL-2 melanoma 24.8% | EKVX NSCLC 73.8% | SN12C renal 51.5% | UO-31 renal 38.8% | TK-10 renal 81% | ACHN renal 52.5% | CAKI-1 renal 30.8% | CCRF-CEM leukemia 24.2% | MOLT-4 leukemia 31.7%

CCCCCCCCCCCCCCCCCCNC(=O)[C@H]1CSC(c2cccs2)N1 (some centres undefined)
active: HT29 colon -35% | U251 CNS -83.8% | SK-MEL-5 melanoma -66.2% | UACC-62 melanoma -92.1% | SK-MEL-28 melanoma -89.7% | SK-MEL-2 melanoma -86.7% | EKVX NSCLC 3.9% | SN12C renal -84.2% | CAKI-1 renal -0.0289% | CCRF-CEM leukemia -33.4% | MOLT-4 leukemia 3.87%
inactive: HCT-15 colon 42.5% | SNB-19 CNS 27.8% | PC-3 prostate 38.5% | LOX IMVI melanoma 14.2% | UO-31 renal 45.6% | TK-10 renal 29.9% | ACHN renal 67.9% | A498 renal 68.1%

CCNc1nc(S(=O)(=O)CC)nc2ccccc12
inactive: HCT-15 colon 92.3% | HT29 colon 95.5% | SNB-19 CNS 103% | U251 CNS 101% | PC-3 prostate 96.8% | SK-MEL-5 melanoma 90.8% | UACC-62 melanoma 90.8% | LOX IMVI melanoma 101% | SK-MEL-28 melanoma 108% | SK-MEL-2 melanoma 94.6% | EKVX NSCLC 95% | SN12C renal 101% | UO-31 renal 82.4% | TK-10 renal 112% | ACHN renal 86.1% | CAKI-1 renal 72.8% | A498 renal 113% | CCRF-CEM leukemia 86.6% | MOLT-4 leukemia 91%

C=C1CCC2C(C)(CO)C(O)CCC2(C)C1CC(NCc1ccccc1)C1=CCOC1=O (centres undefined)
inactive: HCT-15 colon 105% | HT29 colon 99.6% | SNB-19 CNS 101% | U251 CNS 96.2% | PC-3 prostate 101% | SK-MEL-5 melanoma 113% | UACC-62 melanoma 94.5% | LOX IMVI melanoma 97.5% | SK-MEL-28 melanoma 101% | SK-MEL-2 melanoma 101% | EKVX NSCLC 100% | SN12C renal 93.1% | UO-31 renal 87.9% | TK-10 renal 103% | ACHN renal 100% | CAKI-1 renal 90.3% | A498 renal 106% | CCRF-CEM leukemia 105% | MOLT-4 leukemia 108%

CC(C)(C)n1cc(-c2ccnc(NCCCNS(=O)(=O)c3ccc(Br)cc3)c2)c(-c2cccc(O)c2)n1
active: HCT-15 colon -47.3% | HT29 colon 1.23% | LOX IMVI melanoma -75.6% | SK-MEL-28 melanoma -32.1% | MOLT-4 leukemia 6.97%
inactive: SNB-19 CNS 48.7% | U251 CNS 29.5% | PC-3 prostate 16.9% | SK-MEL-5 melanoma 15.1% | UACC-62 melanoma 42.9% | SK-MEL-2 melanoma 19% | EKVX NSCLC 50.1% | SN12C renal 42.9% | UO-31 renal 39% | TK-10 renal 90.1% | ACHN renal 33.1% | CAKI-1 renal 36.7% | A498 renal 35.1% | CCRF-CEM leukemia 25.5%

Cn1cnc2c(N3CCN(C(=O)OCc4ccc5c(Cl)cc(Cl)c(O)c5n4)CC3)nc(Cl)nc21
inactive: HCT-15 colon 30.5% | HT29 colon 113% | SNB-19 CNS 60.3% | U251 CNS 38.6% | PC-3 prostate 54.8% | SK-MEL-5 melanoma 41.6% | UACC-62 melanoma 53.7% | LOX IMVI melanoma 44.5% | SK-MEL-28 melanoma 68.5% | SK-MEL-2 melanoma 81% | EKVX NSCLC 66.9% | SN12C renal 63% | UO-31 renal 48.2% | TK-10 renal 96% | ACHN renal 48.4% | CAKI-1 renal 63.8% | A498 renal 62.7% | CCRF-CEM leukemia 37.6% | MOLT-4 leukemia 59.5%

CCCCCCCCCCCCNC(=O)[C@H]1CSC(c2ccsc2)N1 (some centres undefined)
inactive: SK-MEL-5 melanoma 36.5% | A498 renal 106%
active: HCT-15 colon -71.4% | HT29 colon -74% | SNB-19 CNS -80% | U251 CNS -94.2% | PC-3 prostate -88.9% | UACC-62 melanoma -93.5% | LOX IMVI melanoma -89.5% | SK-MEL-28 melanoma -88% | SK-MEL-2 melanoma -91% | EKVX NSCLC -84% | SN12C renal -87% | UO-31 renal -99.6% | TK-10 renal -91.6% | ACHN renal -68.7% | CAKI-1 renal -13.7% | CCRF-CEM leukemia -43.2% | MOLT-4 leukemia -67.5%

C=C1CCC2C(C)(CO)C(O)CCC2(C)C1C/C=C1/C(=O)OCC1O/C=C/c1ccccc1 (centres undefined)
inactive: HCT-15 colon 57.8% | HT29 colon 56.6% | SNB-19 CNS 95.3% | U251 CNS 83.8% | PC-3 prostate 58.6% | SK-MEL-5 melanoma 82.1% | UACC-62 melanoma 65.2% | LOX IMVI melanoma 36.8% | SK-MEL-28 melanoma 93.3% | SK-MEL-2 melanoma 72.7% | EKVX NSCLC 103% | SN12C renal 73.8% | UO-31 renal 69.1% | TK-10 renal 119% | ACHN renal 87.2% | CAKI-1 renal 77.1% | A498 renal 86.4% | CCRF-CEM leukemia 10.7% | MOLT-4 leukemia 21.2%

O=C(O)c1nc(-c2ccccc2)oc1N1CCOCC1
inactive: HCT-15 colon 101% | HT29 colon 108% | SNB-19 CNS 92.3% | U251 CNS 90.9% | PC-3 prostate 100% | SK-MEL-5 melanoma 105% | UACC-62 melanoma 85.2% | LOX IMVI melanoma 108% | SK-MEL-28 melanoma 98.7% | SK-MEL-2 melanoma 97% | EKVX NSCLC 104% | SN12C renal 99% | UO-31 renal 81.6% | TK-10 renal 91.9% | ACHN renal 101% | CAKI-1 renal 92.2% | A498 renal 114% | CCRF-CEM leukemia 107% | MOLT-4 leukemia 105%

CCCCCCCCCCCCNC(=O)[C@H]1CSC(c2cc(Br)cs2)N1 (some centres undefined)
active: HCT-15 colon 3.37% | HT29 colon 0.836% | U251 CNS -52.6% | PC-3 prostate -35% | UACC-62 melanoma -84.5% | LOX IMVI melanoma -86.4% | SK-MEL-28 melanoma -82% | SK-MEL-2 melanoma -58.7% | EKVX NSCLC -64% | SN12C renal -53.5% | UO-31 renal -76% | TK-10 renal -80.1% | CCRF-CEM leukemia -42.1% | MOLT-4 leukemia -59.8%
inactive: SNB-19 CNS 74.5% | SK-MEL-5 melanoma 53.4% | ACHN renal 14.3% | CAKI-1 renal 77.9% | A498 renal 76.8%

Oc1ccc2cc(Br)ccc2c1-c1c(O)ccc2cc(Br)ccc12
inactive: HCT-15 colon 67.7% | HT29 colon 11.2% | SNB-19 CNS 78.3% | U251 CNS 65% | PC-3 prostate 42.1% | SK-MEL-5 melanoma 72.8% | UACC-62 melanoma 61.4% | LOX IMVI melanoma 61.8% | SK-MEL-28 melanoma 65.5% | SK-MEL-2 melanoma 74.9% | EKVX NSCLC 57.6% | SN12C renal 60.7% | UO-31 renal 24.3% | TK-10 renal 52% | ACHN renal 23.1% | CAKI-1 renal 40.2% | A498 renal 72% | CCRF-CEM leukemia 45% | MOLT-4 leukemia 40.2%
